Compound activity as filed in PubChem BioAssay.
FLuc inh = Firefly luciferase inhibition profiling of diverse chemical library using quantitative high-throughput screening; AID 1347043, 2019; hit rate 2.5% among 76,000; purified P. pyralis luciferase, luminescence, biochemical; Luciferin 4-monooxygenase (Photinus pyralis), P08659; Potency, µM (highest dose often 115 µM), hits mostly inhibitors; further: nearly all actives have a fitted effect of over 65% in size
Target sequence (P08659 whole entry, looked up): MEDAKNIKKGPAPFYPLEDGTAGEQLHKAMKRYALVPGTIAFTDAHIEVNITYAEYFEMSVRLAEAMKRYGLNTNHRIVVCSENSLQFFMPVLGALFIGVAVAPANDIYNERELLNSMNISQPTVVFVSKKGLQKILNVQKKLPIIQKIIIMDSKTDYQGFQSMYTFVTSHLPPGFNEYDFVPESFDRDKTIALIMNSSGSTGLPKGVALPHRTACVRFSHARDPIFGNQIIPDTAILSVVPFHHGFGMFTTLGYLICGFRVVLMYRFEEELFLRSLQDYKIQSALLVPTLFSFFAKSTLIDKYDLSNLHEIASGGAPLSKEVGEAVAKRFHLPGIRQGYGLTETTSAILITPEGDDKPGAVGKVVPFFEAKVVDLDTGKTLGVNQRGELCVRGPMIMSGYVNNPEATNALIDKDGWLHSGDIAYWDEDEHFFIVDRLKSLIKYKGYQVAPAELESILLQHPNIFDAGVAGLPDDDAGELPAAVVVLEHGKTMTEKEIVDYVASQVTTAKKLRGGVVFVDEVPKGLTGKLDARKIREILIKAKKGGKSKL
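Luminescence read by CCD imager after adding enzyme (10nM final) to wells holding compound, titrated in qHTS. Substrates 10uM each D-luciferin and ATP; buffer 50mM Tris acetate pH 7.5, 10mM Mg acetate, Tween-20, BSA.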
hNpr1 antagonist = Natriuretic polypeptide receptor (hNpr1) antagonism - Primary qHTS. AID 1347048, 2019. Atrial natriuretic peptide receptor 1 (Homo sapiens), P16066. hit rate 1.6% among 76,000. HEK293 hNpr1 GloSensor cGMP, ANP-stimulated luminescence. Potency, µM (highest dose often 46.3 µM), usual class: inhibitors; calls by dose curve; further: nearly all actives have a fitted effect of over 60% in size
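HEK293 cells stably expressing human Npr1 and cGMP GloSensor pGS-40F, loaded 2 h with 2% GloSensor reagent, given compound 30 min at room temperature. Luminescence read before and 20 min after 0.1 nM hNppA.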
GPT2 inh = Primary qHTS assay for inhibitors of Glutamate pyruvate transaminase 2 (GPT2); Alanine aminotransferase 2 (Homo sapiens), Q8TD30; Recombinant GPT2, coupled pyruvate oxidase/HRP Amplex Red fluorescence; Potency, µM (series often up to 57.7 µM), actives largely listed as inhibitors; hit rate 0.25% among 100,000; AID 1671188, 2021; further: nearly all actives have a fitted effect of over 60% in size
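GPT2 10ng/uL, a-KG 250uM, L-Ala 2mM, HEPES pH7.5 + 0.0001% Tween; 30 min RT. Then Amplex mix (PO/HRP/ThPP), 30 min RT dark, fluorescence. AOA 50uM used as positive control.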
3T3 cytotox = Cytotoxic Profiling in NIH 3T3 Cell Line of Diverse Libraries Using Quantitative High-Throughput Screening | NIH 3T3 viability, CellTiter-Glo ATP luminescence, 48-72 h | Potency, µM (highest dose often 96.7 µM), hits mostly inhibitors | hit rate 4.3% among 94,000; further: nearly all actives have a fitted effect of over 55% in size
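First NIH 3T3 cells are plated at 400 cells/well; next compound is pinned in; then plates incubate 48 or 72 hr at 37 °C; finally CellTiter-Glo is added and luminescence read after 10 min.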
HEK293 tox = Cytotoxic Profiling in HEK 293 Cell Line of Diverse Libraries Using Quantitative High-Throughput Screening; HEK 293 viability, ATP luminescence (CellTiter-Glo), 48-72 h; Potency, µM (top dose mostly 115 µM), usual class: inhibitors; hit rate 6.6% among 94,000; further: nearly all actives have a fitted effect of over 60% in size
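HEK 293 cells seeded at 250 cells/well were exposed to compound for 48 or 72 hr at 37 degree Celsius. Viability taken as ATP content by CellTiter-Glo luminescence.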
Npr1 antag conf = Natriuretic polypeptide receptor (hNpr1) antagonism - Confirmation; shares compounds with hNpr1 antagonist; HEK293 hNpr1 cGMP GloSensor luminescence, ANP-stimulated; Potency, µM (highest dose often 57.6 µM), hits mostly inhibitors; hit rate 76% among 1,400; calls by dose curve; further: nearly all actives have a fitted effect of over 70% in size
NPR2 antag = Natriuretic polypeptide receptor (hNpr2) antagonism - Subtype selectivity assay; HEK293 hNpr2 GloSensor cGMP luminescence, CNP-stimulated; AID 1347046, 2019; hit rate 67% among 1,400; shares compounds with hNpr1 antagonist; Potency, µM (doses to about 57.6 µM), hits mostly inhibitors; calls by dose curve; further: nearly all actives have a fitted effect of over 70% in size
FLuc counter = Natriuretic polypeptide receptor (hNpr1) antagonism - Confirmation firefly luciferase (FLuc) inhibition counterscreen; AID 1347047, 2019; Potency, µM (titrated, usually from 57.6 µM), most hits filed as inhibitors; hit rate 0.7% among 1,400; purified FLuc enzyme, luminescence, Km substrate; shares compounds with hNpr1 antagonist; further: series mostly up to about 58 µM
GloSensor cGMP = Natriuretic polypeptide receptor (hNpr1) antagonism - Counterscreen GloSensor control cell line. Potency, µM (titrated, usually from 57.6 µM), most hits filed as inhibitors. AID 1347051, 2019. HEK293 GloSensor cGMP, SNP-stimulated, luminescence. shares compounds with hNpr1 antagonist. hit rate 69% among 1,400; calls by dose curve; further: nearly all actives have a fitted effect of over 70% in size
A number is an active result; – = inactive; ? = inconclusive; · = no result given; [ ] = another dose, or the depositor's remark. Shown are actives, neighbours in structure and some others; about 10% of the full set was active somewhere. Unless noted, the call rests on the fitted dose curve; in most records, active means well fitted curve in the direction sought with a large enough effect; inconclusive means small, poorly fitted or top-dose-only effect, or another doubt; inactive means no such curve, though single readings can be large; an effect the other way counts as inactive or inconclusive.

SMILES | FLuc inh | hNpr1 antagonist | GPT2 inh | 3T3 cytotox | HEK293 tox | Npr1 antag conf | NPR2 antag | FLuc counter | GloSensor cGMP
Cc1ccc2nc(C3CCCN(Cc4ccc(-c5cncnc5)cc4)C3)[nH]c(=O)c2c1 (configuration not stated) | – | – | – | – | – | · | · | · | ·
O=C(NCc1ccc(F)cc1)C1CCN(Cc2ccccc2-c2cccnc2)CC1 | · | · | – | – | – | · | · | · | ·
CC(=O)N1Cc2ccccc2CC2(CCN(Cc3ccccc3)C2)C1 (configuration not stated) | · | · | – | – | – | – | – | – | –
COc1ccc(S(=O)(=O)NC[C@@H]2C=C(C)[C@H](CC(=O)N3CCN(C)CC3)C[C@H]2C(C)C)cc1 | – | – | – | ? | ? | · | · | · | ·
COc1cccc(CNC(=O)C2CCN(c3cc(C(F)(F)F)ncn3)CC2)c1 | – | ? | – | – | – | ? | ? | – | ?
Cn1c(=O)n([C@H]2CCN(C(=O)Cc3cccnc3)C2)c2ncccc21 | · | · | – | – | – | · | · | · | ·
COc1ccc(CNC(=O)c2ccc(Cn3ccn4nc5c(c4c3=O)CCCC5)cc2)cc1 | – | 11µM | – | ? | 20µM | 27µM | 27µM | – | 27µM
O=C(C1CCCN1C(=O)c1cccc(-c2ccccn2)c1)N1CCOCC1 (configuration not stated) | · | · | – | – | – | · | · | · | ·
Cc1cccc2nc(C(=O)N3CCCC(c4[nH]ncc4-c4ccccc4)C3)cn12 (configuration not stated) | – | ? | –[11.5 µM] | ? | ? | ? | ? | – | –
O=C(NC1CCCC1)C1CCCN1C(=O)c1cccc(-c2cccnc2)c1 (configuration not stated) | · | · | · | – | – | · | · | · | ·
Cc1ccc(CN2CC(Oc3ccccc3C(=O)NC3CC3)C2)cc1 | – | – | – | ? | ? | · | · | · | ·
N#Cc1cccnc1-c1ccc(C(=O)N2CCC(NC(=O)c3cccc(Cl)c3)CC2)cc1 | · | · | – | ? | ? | · | · | · | ·
COc1ccc(-c2nnc(C[C@@H]3C[C@@H](C(C)C)[C@H](CNc4ccccn4)C=C3C)o2)cc1 | – | 16µM | – | 35µM | 25µM | 22µM | 28µM | – | 22µM
COC(=O)NC1CCN(Cc2cccc(-c3ccccc3OC)c2)CC1 | · | · | – | – | ? | · | · | · | ·
CSc1ccc(NC(=O)c2ccc3c(c2)N(C)C2CCCCCN2C3=O)cc1 (configuration not stated) | ? | ? | – | ? | ? | · | · | · | ·
O=c1[nH]c2ccccc2n1C1CCN(c2nccc(-c3cccnc3)n2)CC1 | – | 11µM | – | 32µM | 14µM | 22µM | 24µM | – | 19µM
O=C(O)C1(Cc2ccccc2F)CCCN(c2ncccn2)C1 (configuration not stated) | – | – | – | – | ? | · | · | · | ·
O=C(CC1CCCCC1)N1CCC(Cc2nc(-c3ccccc3)no2)CC1 | – | 10µM | – | ? | ? | 13.7µM | 15.3µM | – | 9.68µM
CNC(=O)c1cc(C)nc2onc(C3CCN(C(=O)c4cccc(Cl)c4)C3)c12 (configuration not stated) | · | · | · | – | – | · | · | · | ·
CC1=C(C(=O)OC(C)C)C(c2ccccc2F)N2C(CC(=O)N3CCCC3)=CSC2=N1 (configuration not stated) | – | ? | – | – | – | ? | ? | – | ?
O=C(c1ccccc1OCC1CCCN(CC2=Cc3ccccc3OC2)C1)N1CCCCC1 (configuration not stated) | – | – | – | ? | ? | · | · | · | ·
CN(C)c1ccc(NC(=O)c2cc(-c3ccc(C(F)(F)F)cc3)nc3c2cnn3C)cc1 | · | · | · | – | – | · | · | · | ·
CCC(=O)N1CCc2sc(C(=O)N3CCN(c4cccc(Cl)c4)CC3)cc2C1 | – | 10µM | – | ? | ? | 19µM | 19µM | – | 17µM
O=C(c1cnccn1)N1CCC2(CC1)CC(N(Cc1ccc(F)cc1)C1CC1)CCO2 (configuration not stated) | – | – | – | – | ? | · | · | · | ·
CC(C)(C)OC(=O)N1CC(Nc2cccc(Oc3ccccc3)c2)C1 | · | · | – | ? | ? | · | · | · | ·
SMILES | FLuc inh | hNpr1 antagonist | GPT2 inh | 3T3 cytotox | HEK293 tox | Npr1 antag conf | NPR2 antag | FLuc counter | GloSensor cGMP
Cc1ccc(-c2cccc(CN3CCCC(NC(=O)C4CCCC4)C3)c2)cc1Cl (configuration not stated) | · | · | – | – | – | · | · | · | ·
O=C1NCCOCCCN(C(=O)c2ccsc2)[C@H]2CCCC[C@@H]12 | – | – | – | – | – | · | · | · | ·
O=C1CN(S(=O)(=O)c2ccccc2)CC2(CCCCC2)N1CC1CC1 | · | · | – | ? | ? | · | · | · | ·
Cc1cccc(CNC(=O)c2csc(N3CCN(c4ccccc4)CC3)n2)c1 | – | 13µM | – | ? | 40µM | 24µM | 24µM | – | 22µM
Cc1ccc(NC(=O)CN2C(=O)NC(c3ccccc3Cl)C3=C2COC3=O)cc1C (configuration not stated) | ? | – | – | ? | ? | · | · | · | ·
O=C(c1ccc2[nH]ccc2c1)N1CCN(c2cc(-c3ccccc3)[nH]n2)CC1 | – | ? | – | ? | ? | ? | ? | – | –
CCN(Cc1noc(C2CCC2)n1)C(=O)C(C)Oc1ccc2ccccc2c1 (configuration not stated) | – | 11µM | – | – | 35µM | 19µM | 22µM | – | 14µM
O=C(c1ccc2[nH]ccc2c1)N1CCC2(CC1)N=C(c1ccc(Br)cc1)NO2 | – | 11µM | – | ? | ? | 24µM | 14µM | – | 11µM
